# Measured values from PMC7862700, “An all-to-all approach to the identification of sequence-specific readers for epigenetic DNA modifications on cytosine”.
# Experiments:
# Test in all cases: DAPPL (digital affinity profiling via proximity ligation, sequencing); 10 mM Tris-HCl pH 7.5, 50 mM NaCl, 1 mM DTT, 4% glycerol, room temperature, 30 min; GST-TFs on glutathione beads, 16-mer random dsDNA library, 0.1% formaldehyde crosslink after washing; high values mean tight binding
# FEV = biological target: T1, FEV (Homo sapiens, UniProt Q99581 1-238); conditions: protein: recombinant; tags: N-terminal GST; dsDNA, one strand shown
# T1 sequence: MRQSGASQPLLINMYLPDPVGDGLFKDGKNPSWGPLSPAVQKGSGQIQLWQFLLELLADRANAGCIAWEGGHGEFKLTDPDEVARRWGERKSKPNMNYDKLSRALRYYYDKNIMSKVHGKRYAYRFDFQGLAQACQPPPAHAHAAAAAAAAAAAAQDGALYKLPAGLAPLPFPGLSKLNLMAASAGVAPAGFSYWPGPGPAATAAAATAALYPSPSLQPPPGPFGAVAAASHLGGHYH
# In short: (§1)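 Sequencing on an Illumina NextSeq500 followed washing, crosslinking with 0.1% formaldehyde, proximity ligation (BsaI/T4 ligase, 1 h, 37 °C) and PCR amplification of pools that had been incubated for 30 min at room temperature with 200 nmole of a random double-stranded 16-mer DNA library in Tris/NaCl/DTT/glycerol buffer. Each pool held DNA-barcoded human transcription factors, expressed in yeast as GST fusions and captured on glutathione beads, plus a tag-only sample. Binding signal is a hexamer's read frequency for a factor divided by its frequency in the tag-only sample.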
# ETV5 = ETV5 (Homo sapiens, UniProt P41161 1-510); conditions: protein: recombinant; tags: N-terminal GST; dsDNA, one strand shown
# ETV5, sequence (P41161 whole entry): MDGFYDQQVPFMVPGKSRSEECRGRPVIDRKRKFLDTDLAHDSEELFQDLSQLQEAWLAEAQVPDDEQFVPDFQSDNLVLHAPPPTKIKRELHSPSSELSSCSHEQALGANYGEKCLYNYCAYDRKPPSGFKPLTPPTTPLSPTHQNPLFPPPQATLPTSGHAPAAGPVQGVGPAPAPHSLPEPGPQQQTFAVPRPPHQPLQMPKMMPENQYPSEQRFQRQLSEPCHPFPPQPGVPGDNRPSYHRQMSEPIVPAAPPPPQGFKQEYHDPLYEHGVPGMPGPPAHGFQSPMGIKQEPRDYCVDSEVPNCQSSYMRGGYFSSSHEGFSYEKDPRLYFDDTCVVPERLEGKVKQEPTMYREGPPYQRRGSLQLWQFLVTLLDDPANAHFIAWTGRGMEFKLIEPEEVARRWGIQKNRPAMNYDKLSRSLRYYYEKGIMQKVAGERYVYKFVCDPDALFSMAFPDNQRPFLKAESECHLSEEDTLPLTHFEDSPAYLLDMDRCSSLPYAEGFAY
# In short: as §1
# HSF1 = HSF1 (Homo sapiens, UniProt Q00613 1-529); conditions: protein: recombinant; tags: N-terminal GST; chain copies: 3; dsDNA, one strand shown
# HSF1, sequence (Q00613 whole entry): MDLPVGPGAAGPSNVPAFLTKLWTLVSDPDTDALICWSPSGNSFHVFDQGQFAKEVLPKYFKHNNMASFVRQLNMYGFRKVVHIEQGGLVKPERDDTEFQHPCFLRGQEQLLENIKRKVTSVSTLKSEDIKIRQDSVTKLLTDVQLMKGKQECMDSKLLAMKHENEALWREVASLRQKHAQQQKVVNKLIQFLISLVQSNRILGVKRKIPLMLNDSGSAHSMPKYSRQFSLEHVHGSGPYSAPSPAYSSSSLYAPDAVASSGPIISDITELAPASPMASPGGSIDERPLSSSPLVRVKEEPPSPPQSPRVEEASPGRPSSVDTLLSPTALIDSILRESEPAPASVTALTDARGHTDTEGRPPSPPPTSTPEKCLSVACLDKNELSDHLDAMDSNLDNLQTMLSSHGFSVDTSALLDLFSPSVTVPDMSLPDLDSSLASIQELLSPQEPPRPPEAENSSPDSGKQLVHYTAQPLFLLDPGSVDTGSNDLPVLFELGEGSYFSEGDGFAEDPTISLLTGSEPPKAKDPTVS
# In short: as §1
# SPIC = biological target: T2, SPIC (Homo sapiens, UniProt Q8N5J4 1-248); conditions: protein: recombinant; tags: N-terminal GST; dsDNA, one strand shown
# T2 sequence: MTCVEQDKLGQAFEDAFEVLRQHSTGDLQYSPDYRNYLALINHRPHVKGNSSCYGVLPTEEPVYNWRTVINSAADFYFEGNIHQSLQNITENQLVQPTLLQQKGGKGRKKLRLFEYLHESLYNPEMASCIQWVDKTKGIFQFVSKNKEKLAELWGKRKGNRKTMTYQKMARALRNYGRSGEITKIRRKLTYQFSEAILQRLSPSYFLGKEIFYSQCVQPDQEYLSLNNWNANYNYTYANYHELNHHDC
# In short: as §1
# ELF4 = ELF4 (Homo sapiens, UniProt Q99607 1-663); conditions: protein: recombinant; tags: N-terminal GST; dsDNA, one strand shown
# ELF4, sequence (Q99607 whole entry): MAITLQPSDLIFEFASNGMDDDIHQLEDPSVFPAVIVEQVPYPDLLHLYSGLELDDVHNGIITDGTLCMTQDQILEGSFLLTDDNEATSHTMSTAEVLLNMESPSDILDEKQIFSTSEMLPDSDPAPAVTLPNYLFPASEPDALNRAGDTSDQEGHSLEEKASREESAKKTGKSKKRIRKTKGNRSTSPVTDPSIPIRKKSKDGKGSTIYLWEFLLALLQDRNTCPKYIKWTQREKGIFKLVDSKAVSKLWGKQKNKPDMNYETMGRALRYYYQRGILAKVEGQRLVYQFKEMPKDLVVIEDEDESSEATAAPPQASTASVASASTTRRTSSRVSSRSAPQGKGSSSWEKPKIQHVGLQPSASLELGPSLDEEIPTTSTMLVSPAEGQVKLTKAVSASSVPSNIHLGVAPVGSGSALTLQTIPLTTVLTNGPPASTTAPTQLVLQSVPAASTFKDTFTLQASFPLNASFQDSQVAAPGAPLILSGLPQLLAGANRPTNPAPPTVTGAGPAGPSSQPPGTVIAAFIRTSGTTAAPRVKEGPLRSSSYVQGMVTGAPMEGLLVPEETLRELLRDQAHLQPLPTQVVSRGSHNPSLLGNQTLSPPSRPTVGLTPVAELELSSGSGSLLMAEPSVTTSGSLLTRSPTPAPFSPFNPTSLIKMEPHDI
# In short: as §1
# ELK4 = biological target: T3, ELK4 (Homo sapiens, UniProt P28324-2 1-405); conditions: protein: recombinant; tags: N-terminal GST; dsDNA, one strand shown
# T3 sequence: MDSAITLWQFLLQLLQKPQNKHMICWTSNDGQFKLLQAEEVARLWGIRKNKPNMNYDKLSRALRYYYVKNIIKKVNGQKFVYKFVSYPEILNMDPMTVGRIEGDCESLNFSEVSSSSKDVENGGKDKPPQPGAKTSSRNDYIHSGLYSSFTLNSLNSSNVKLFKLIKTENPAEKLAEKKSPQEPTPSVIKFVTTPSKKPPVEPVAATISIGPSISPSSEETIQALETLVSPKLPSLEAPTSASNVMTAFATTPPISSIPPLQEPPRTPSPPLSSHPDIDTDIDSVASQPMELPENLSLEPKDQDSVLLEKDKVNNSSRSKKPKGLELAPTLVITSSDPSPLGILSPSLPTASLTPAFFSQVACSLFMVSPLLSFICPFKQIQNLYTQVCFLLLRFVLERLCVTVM
# In short: as §1
# ETV2 = biological target: T4, ETV2 (Homo sapiens, UniProt O00321 1-342); conditions: protein: recombinant; tags: N-terminal GST; dsDNA, one strand shown
# T4 sequence: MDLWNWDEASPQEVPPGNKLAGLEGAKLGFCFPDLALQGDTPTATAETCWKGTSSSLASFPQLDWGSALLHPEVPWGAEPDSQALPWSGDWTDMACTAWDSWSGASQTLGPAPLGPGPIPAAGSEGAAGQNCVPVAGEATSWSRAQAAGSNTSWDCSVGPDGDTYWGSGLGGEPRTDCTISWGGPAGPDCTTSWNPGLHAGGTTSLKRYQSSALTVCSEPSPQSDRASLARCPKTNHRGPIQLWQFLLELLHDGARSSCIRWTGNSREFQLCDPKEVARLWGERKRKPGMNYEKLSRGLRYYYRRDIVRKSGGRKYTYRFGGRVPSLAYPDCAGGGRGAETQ
# In short: as §1
# ELF3 = biological target: T5, ELF3 (Homo sapiens, UniProt P78545 1-371); conditions: protein: recombinant; tags: N-terminal GST; dsDNA, one strand shown
# T5 sequence: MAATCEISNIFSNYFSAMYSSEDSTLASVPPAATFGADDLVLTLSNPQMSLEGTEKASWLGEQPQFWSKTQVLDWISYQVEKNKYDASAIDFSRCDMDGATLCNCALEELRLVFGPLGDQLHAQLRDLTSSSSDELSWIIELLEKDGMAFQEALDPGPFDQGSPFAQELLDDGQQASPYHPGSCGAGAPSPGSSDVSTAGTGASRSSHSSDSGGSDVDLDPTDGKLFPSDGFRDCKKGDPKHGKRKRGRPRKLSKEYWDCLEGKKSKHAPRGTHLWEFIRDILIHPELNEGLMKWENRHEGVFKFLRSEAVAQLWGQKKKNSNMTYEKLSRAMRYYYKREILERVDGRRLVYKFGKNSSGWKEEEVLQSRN
# In short: as §1
# ETV1 = ETV1 (Homo sapiens, UniProt P50549 1-477); conditions: protein: recombinant; tags: N-terminal GST; dsDNA, one strand shown
# ETV1, sequence (P50549 whole entry): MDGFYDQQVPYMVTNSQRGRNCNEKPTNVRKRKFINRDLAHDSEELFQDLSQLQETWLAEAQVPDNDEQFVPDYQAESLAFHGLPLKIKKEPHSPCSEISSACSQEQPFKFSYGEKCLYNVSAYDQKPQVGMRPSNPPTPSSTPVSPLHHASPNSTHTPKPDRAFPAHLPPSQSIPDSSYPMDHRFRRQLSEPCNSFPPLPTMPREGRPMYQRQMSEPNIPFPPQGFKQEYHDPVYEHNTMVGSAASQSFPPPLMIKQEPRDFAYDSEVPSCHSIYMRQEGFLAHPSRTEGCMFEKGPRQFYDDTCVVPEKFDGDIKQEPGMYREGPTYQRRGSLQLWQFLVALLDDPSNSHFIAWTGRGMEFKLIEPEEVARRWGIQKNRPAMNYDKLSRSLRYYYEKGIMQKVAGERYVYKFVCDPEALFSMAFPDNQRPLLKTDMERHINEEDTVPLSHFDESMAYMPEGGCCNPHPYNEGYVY
# In short: as §1
# ERF = biological target: T6, ERF (Homo sapiens, UniProt P50548 1-548); conditions: protein: recombinant; tags: N-terminal GST; dsDNA, one strand shown
# T6 sequence: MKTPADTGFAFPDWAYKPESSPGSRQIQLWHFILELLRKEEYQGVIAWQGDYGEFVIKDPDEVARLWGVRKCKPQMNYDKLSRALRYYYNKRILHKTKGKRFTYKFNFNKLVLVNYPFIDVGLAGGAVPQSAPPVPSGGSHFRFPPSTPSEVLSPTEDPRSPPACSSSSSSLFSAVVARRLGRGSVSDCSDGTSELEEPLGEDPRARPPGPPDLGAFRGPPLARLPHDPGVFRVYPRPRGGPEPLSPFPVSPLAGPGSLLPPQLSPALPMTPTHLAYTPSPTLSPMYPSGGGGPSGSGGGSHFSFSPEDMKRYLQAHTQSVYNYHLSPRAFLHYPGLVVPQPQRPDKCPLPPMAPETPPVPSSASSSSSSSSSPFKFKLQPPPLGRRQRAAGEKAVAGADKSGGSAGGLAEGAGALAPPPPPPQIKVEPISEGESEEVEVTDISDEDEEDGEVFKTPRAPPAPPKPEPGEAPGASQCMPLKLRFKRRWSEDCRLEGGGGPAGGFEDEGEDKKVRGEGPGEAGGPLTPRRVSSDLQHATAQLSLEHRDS
# In short: as §1
# ETV3L = biological target: T7, ETV3L (Homo sapiens, UniProt Q6ZN32 1-361); conditions: protein: recombinant; tags: N-terminal GST; dsDNA, one strand shown
# T7 sequence: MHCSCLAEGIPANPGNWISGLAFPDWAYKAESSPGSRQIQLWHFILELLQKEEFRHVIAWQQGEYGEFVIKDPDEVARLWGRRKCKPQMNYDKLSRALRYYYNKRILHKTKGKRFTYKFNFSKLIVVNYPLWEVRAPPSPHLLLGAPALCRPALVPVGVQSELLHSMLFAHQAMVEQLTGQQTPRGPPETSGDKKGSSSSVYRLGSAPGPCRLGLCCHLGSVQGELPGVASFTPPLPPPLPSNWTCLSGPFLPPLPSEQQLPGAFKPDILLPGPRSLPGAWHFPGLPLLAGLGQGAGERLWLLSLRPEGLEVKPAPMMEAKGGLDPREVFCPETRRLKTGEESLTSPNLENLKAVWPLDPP
# In short: as §1
# ETS2 = biological target: T8, ETS2 (Homo sapiens, UniProt P15036 1-469); conditions: protein: recombinant; tags: N-terminal GST; dsDNA, one strand shown
# T8 sequence: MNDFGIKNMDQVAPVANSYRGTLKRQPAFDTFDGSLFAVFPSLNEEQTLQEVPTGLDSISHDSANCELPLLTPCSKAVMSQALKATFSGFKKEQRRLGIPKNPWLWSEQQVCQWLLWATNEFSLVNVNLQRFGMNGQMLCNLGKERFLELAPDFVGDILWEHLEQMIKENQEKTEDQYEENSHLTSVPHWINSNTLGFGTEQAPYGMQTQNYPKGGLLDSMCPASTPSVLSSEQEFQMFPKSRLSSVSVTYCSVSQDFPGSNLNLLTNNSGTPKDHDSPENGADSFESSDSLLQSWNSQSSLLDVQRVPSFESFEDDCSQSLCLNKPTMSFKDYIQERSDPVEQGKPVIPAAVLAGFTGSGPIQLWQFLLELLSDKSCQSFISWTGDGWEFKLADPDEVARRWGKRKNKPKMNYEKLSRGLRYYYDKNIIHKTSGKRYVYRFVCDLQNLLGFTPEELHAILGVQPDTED
# In short: as §1
# SPDEF = biological target: T9, SPDEF (Homo sapiens, UniProt O95238 1-335); conditions: protein: recombinant; tags: N-terminal GST; dsDNA, one strand shown
# T9 sequence: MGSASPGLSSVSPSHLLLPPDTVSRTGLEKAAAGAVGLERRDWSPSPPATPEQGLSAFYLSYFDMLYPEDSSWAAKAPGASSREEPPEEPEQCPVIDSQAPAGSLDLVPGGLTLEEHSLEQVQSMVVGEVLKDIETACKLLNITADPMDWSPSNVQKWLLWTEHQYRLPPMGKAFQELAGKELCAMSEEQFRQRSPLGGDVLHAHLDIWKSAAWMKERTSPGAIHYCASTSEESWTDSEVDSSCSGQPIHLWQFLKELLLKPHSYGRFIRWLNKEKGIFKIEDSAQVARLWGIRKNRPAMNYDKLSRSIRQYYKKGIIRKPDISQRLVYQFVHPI
# In short: as §1
# ETV7 = biological target: T10, ETV7 (Homo sapiens, UniProt Q9Y603 1-341); conditions: protein: recombinant; tags: N-terminal GST; dsDNA, one strand shown
# T10 sequence: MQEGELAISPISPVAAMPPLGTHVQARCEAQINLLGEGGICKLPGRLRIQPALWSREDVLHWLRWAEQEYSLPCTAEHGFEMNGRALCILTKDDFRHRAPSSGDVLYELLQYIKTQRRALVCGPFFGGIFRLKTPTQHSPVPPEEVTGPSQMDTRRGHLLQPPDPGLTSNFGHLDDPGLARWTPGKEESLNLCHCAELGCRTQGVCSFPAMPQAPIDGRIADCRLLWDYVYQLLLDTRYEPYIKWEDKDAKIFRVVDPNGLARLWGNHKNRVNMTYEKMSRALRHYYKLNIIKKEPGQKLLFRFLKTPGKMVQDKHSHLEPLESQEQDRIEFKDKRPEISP
# In short: as §1
# ELF5 = biological target: T11, ELF5 (Homo sapiens, UniProt Q9UKW6-2 1-255); conditions: protein: recombinant; tags: N-terminal GST; dsDNA, one strand shown
# T11 sequence: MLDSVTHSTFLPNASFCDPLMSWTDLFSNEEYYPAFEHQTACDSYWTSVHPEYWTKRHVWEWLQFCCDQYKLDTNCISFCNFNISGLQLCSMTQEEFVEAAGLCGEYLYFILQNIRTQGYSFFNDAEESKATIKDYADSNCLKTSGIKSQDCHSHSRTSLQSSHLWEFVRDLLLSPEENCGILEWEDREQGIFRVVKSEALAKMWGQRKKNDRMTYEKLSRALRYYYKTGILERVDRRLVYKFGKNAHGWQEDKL
# In short: as §1
# ETV3 = biological target: T12, ETV3 (Homo sapiens, UniProt P41162-2 1-143); conditions: protein: recombinant; tags: N-terminal GST; dsDNA, one strand shown
# T12 sequence: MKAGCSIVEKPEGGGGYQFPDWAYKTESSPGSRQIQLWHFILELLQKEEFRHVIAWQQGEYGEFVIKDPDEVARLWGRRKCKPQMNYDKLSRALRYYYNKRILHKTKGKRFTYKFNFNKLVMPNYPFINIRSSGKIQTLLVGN
# In short: as §1
# ETV6 = ETV6 (Homo sapiens, UniProt P41212 1-452); conditions: protein: recombinant; tags: N-terminal GST; dsDNA, one strand shown
# ETV6, sequence (P41212 whole entry): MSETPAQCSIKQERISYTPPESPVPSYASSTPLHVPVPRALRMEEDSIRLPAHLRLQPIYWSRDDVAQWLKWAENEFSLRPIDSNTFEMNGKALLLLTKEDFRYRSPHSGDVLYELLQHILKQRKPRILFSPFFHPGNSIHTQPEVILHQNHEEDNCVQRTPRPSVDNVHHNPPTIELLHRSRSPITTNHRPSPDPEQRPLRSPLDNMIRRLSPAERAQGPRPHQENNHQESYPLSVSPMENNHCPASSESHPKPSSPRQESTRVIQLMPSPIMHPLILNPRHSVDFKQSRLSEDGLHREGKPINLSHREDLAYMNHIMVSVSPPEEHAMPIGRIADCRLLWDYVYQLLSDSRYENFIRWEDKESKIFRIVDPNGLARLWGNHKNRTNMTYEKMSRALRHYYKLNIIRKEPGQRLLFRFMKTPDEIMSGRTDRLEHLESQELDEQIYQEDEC
# In short: as §1
sequence,measurement,setting,value
CCCTCA,binding signal,FEV,"1.24 fold enrichment (6-mer frequency, TF over GST control)"
same,binding signal,ETV5,"1.18 fold enrichment (6-mer frequency, TF over GST control)"
same,binding signal,HSF1,"1.03 fold enrichment (6-mer frequency, TF over GST control)"
same,binding signal,SPIC,"1.06 fold enrichment (6-mer frequency, TF over GST control)"
same,binding signal,ELF4,"1.28 fold enrichment (6-mer frequency, TF over GST control)"
same,binding signal,ELK4,"1.11 fold enrichment (6-mer frequency, TF over GST control)"
same,binding signal,ETV2,"1.29 fold enrichment (6-mer frequency, TF over GST control)"
same,binding signal,ELF3,"1.17 fold enrichment (6-mer frequency, TF over GST control)"
same,binding signal,ETV1,"1.19 fold enrichment (6-mer frequency, TF over GST control)"
same,binding signal,ERF,"1.18 fold enrichment (6-mer frequency, TF over GST control)"
same,binding signal,ETV3L,"1.18 fold enrichment (6-mer frequency, TF over GST control)"
same,binding signal,ETS2,"1.14 fold enrichment (6-mer frequency, TF over GST control)"
same,binding signal,SPDEF,"1.2 fold enrichment (6-mer frequency, TF over GST control)"
same,binding signal,ETV7,"1.07 fold enrichment (6-mer frequency, TF over GST control)"
same,binding signal,ELF5,"1.14 fold enrichment (6-mer frequency, TF over GST control)"
same,binding signal,ETV3,"1.12 fold enrichment (6-mer frequency, TF over GST control)"
same,binding signal,ETV6,"1.09 fold enrichment (6-mer frequency, TF over GST control)"
